The full ranking holds about 2,300 sequences; the median of “median log2 fold change of GCK-ALFA target abundance (FLAG IP / Myc IP barcode read proportion)” is about 0.095, and the lowest 2% start at about -0.47. For the sample, the lowest values were picked, then their nearest neighbours and some sequences at random.
B1: LC3A_28_660 (protein)
chain: SATREAADAAIAAARAAAARGEPAVITLTVTGDATPEDIDYVLAALEEIAAILAPIPGSAIVIDLEAGVDPEHRQRIIDKAEELEKRYPNVTVIIAEEEE
B2: LC3A_3_1416 (protein)
chain: MEEAKKKALEALKKAGHSEETLKALNELVDLLEARGAEEEAKEVLELVLENKDISSELLLEVLNEAIELLTVKKLSPEEVIKELKEELRIARNEEEIIEL
B3: LC3A_3_1375 (protein)
chain: SEELIEETLAYLREKGKSEETLEAVRRAMEALAEKGYEEALKTFAELLKEMEDLPDEILLDFAEDVLEAVENEDLNEEELIEFIKEEARVARSEGEIIEL
B4: LC3A_free_8_2497 (protein)
chain: SRQEIVDRLLELIDELEEELEEKAKELGLSELDILDITLELGSLKAEIISNSDEPLEVIREELEEGLEEIIELTEELSEELEELAEEGAEKILEELEELE
B5: LC3A_28_1014 (protein)
chain: SHMEERVAALIAEIEAALAKGEYVVATLTITPEDSLEEVKAAMERVGKAALEAAKKGIVDVVVDLEKGVSQEKLDAVMEAADELEKKAPKLNVVIALEEE
B6: LC3A_free_0_2106 (protein)
chain: MTVVGEVLAITEKALTPEQLKKVKEEMEKIAKELEEEYGMKVEVTVKEVDGRTVFTLKFSKEGLSIEEAIEIVDEVADKLEEKLKELGADVTIYTSVYEE
B7: LC3A_17_544 (protein)
chain: MEELKKELEKLLKKLEELVKELEKYDPEKAKKLKKQLEEAKKLIKAGKLREAAELLAKAAREAADAFEKLEPKYGTKASVLAMEASGLELEAIRILLKLE
B8: LC3A_17_542 (protein)
chain: MEEIKKELEELLKKLEKLVEKLAEYDPEKAKKLKKKLEEAKKLIKAGKLKEAAELLAEAAREAAEAWEELEPEYGTEASVYAMEASGLELEAIGILLKLD
B9: LC3A_28_1074 (protein)
chain: SAVEEENEKILKEAKEAKEKGEPAVITIKIDESDTDEDIEKKLETIREVAEILKDVEGAAIIIDLEGEKALSRLDEVADLADELEEKYPNLTVIIALDDE
B10: LC3A_free_46_2358 (protein)
chain: YKAEIDIDLLHEDKEVLEKAVEEIEKAAREIAEKYGLKVEIEKEFEKLPDGSYYARIRITLEGEDKEKVEEAVNELINEIDKISKKYDVASIISYEIEEK
B11: LC3A_free_8_2524 (protein)
chain: SKQEFANKATEVLDELEEKLRKALEELGASRLDILEAEVLVGSIIAEVISLSDKEPEEQLKAIKEGLKDLVEELEKYKETVKKLADEALKKIEEIKKELE
B12: LC3A_147_445 (protein)
chain: VKVEVTIGVLMKNKPEVGDELVEKLRETAEAAGAEVEVEVEREKIDENTVYLLIKLTLTTETREAAEALANKVIDTVEEFAEKHKDEILGYIISVEISEA
B13: LC3A_127_188 (protein)
chain: EIEKLIKELLKELEKLSELLSSPDFDLEEAEKLAKKILKLAKELEKLDPRFKPLVEDAKELLKIIEEMKNASPAEQEELKEHALMLVEGMEIEALSLELK
B14: LC3A_free_46_2376 (protein)
chain: YKIEIDIYFSAMSKEKAEEMAEEIKKAAEEISKKTGVKIEVEVKIITDENGETWLEVKVTIEGEDKEKALKAATELIDKFDEIAEKHGVSLIISVEEIDE
B15: LC3A_59_2018 (protein)
chain: SEELEALRERLREAVDDIDAFVAIVREGLERFRDDPERVRALLRAAMDVIVEELGMDPEEAEKTLAEMLAIWETEPDKEEAIARVTELVRDTLLLTPIEE
B16: LC3A_free_8_2515 (protein)
chain: MNQEFANKATEILEELEEKLVELLKEKGASELDILEAELLIGSAIAEVISLSDKSPEEILKAIRESLEELVEELEEHREEVKELAEEALKKIEEKKKELE
B17: LC3A_3_1855 (protein)
chain: MEEIIEEALKLLKELGRSEETIEAARKLLEALKERGFEEAAKVLLEELKKLKNVSDEDLLEMFNELLKALEEEDLNEEEAIELIKSEARVLLNAEEIEEL
B18: LC3A_3_1647 (protein)
chain: PEEEVEETVELLREAGHSEETIEAFRETAEALLERGYEEALRVLIEETRELLDLPDEILLAMLEEVLRVIKEEDLSEEEVIEEIRRIARIARSEGEIIEL
B19: LC3A_free_39_2193 (protein)
chain: SAAETEKAKAELLALAAEAGEEAKKLAEEIIKLIGEDLEKLKKLLEALKKAKEAGVDVLEVLKEALELAKELKKQGKSKEEIFEEVLELIEDAINLIPID

molecular target: MAP1LC3A, Q9H492; experiment: median log2 fold change of GCK-ALFA target abundance (FLAG IP / Myc IP barcode read proportion) (log2 ratio); each designed protein is fused to an ALFA-tag nanobody in HEK293 cells to bring the named protein to FLAG-tagged glucokinase (GCK); Myc marks an untargeted standard; higher = target protein stabilised (more abundant); conditions: target protein: 3xFLAG-MCP-GCK-ALFA reporter; HEK293 landing pad (RPLP)
Procedure, shortened: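 An ALFA-nanobody-fused binder library was recombined into HEK293 landing-pad cells and induced with 2 μg mL^−1 doxycycline. Cells were transfected with a plasmid expressing a FLAG-tagged target and a Myc-tagged standard. After 48 h, lysates underwent anti-FLAG and anti-Myc immunoprecipitation, and circular RNA barcodes were reverse transcribed, amplified and sequenced. Target abundance is the per-binder median log2 ratio of FLAG to Myc barcode read proportions. Barcodes needed ≥10^−7 proportion in both replicates, binders ≥3 barcodes per replicate, and a 10^−6 pseudocount was added; the two replicates were pooled.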

Binder	median log2 fold change
B1	0.104
B2	0.297
B3	0.306
B4	-0.679
B5	-0.297
B6	-0.0524
B7	0.0592
B8	-0.71
B9	0.0473
B10	-0.026
B11	-0.575
B12	-0.265
B13	0.156
B14	-0.231
B15	-0.587
B16	0.159
B17	0.224
B18	0.138
B19	0.242
